According to PubChem BioAssay:
Unmarked numbers belong to inactive results. For some assays here: Measured potencies and affinities stand elsewhere. Active and inactive are the calls of the source. Unless noted, how the calls were made is not given here.

Assays:
[1] = antimalarial activity against Dd2 strain (AID 2302;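 active means growth inhibition above 50% at the single 2 µM test dose, taken to imply half-maximal potency below 2 µM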;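 further: 0% = DMSO untreated growth and 100% = chloroquine plus artemisinin killed control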); details: P. falciparum Dd2 in RBCs, LDH growth readout, 72 h; at 2 µM; active compounds read high
[2] = human hepatoma cell viability loss – ATP luminescence, cytotoxicity control for P. falciparum antimalarial project, primary screen (AID 2303;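 active means inhibition above 50%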;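 further: 0% = DMSO wells and 100% = digitonin-killed cells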); details: HepG2 viability, 24-48 h, at 10 µM, active compounds read high
[3] = target: L-lactate dehydrogenase (Plasmodium falciparum (isolate CDC / Honduras)) (UniProt Q27743); experiment: PfLDH activity inhibition – cell lysate, 3D7 strain, counter-screen for P. falciparum growth inhibition project (AID 2304);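 further: 0% = vehicle and 100% = reference inhibitor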; details: P. falciparum 3D7 crude extract, LDH APAD/NBT absorbance; at 2 µM; active compounds read high
Sequence of L-lactate dehydrogenase (Plasmodium falciparum (isolate CDC / Honduras)) (Q27743 whole entry, looked up): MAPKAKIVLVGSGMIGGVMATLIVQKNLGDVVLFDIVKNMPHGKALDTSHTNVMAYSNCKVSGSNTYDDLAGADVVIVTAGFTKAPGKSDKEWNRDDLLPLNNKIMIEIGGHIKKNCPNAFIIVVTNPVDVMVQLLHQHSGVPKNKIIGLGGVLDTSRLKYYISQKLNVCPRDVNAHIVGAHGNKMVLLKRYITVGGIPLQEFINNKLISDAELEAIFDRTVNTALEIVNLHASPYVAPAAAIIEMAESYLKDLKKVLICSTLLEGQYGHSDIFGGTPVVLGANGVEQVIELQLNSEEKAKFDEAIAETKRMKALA

[4] = inhibition of 3D7 malaria parasite growth – strain 3D7 (AID 2306);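 further: 0% = DMSO wells and 100% = chloroquine plus artemisinin control wells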; details: P. falciparum 3D7 erythrocytic growth, LDH absorbance, 72 h; at 2 µM; active compounds read high
[5] = target: Calcium-dependent protein kinase 1 (Plasmodium falciparum (isolate 3D7)) (UniProt P62344); experiment: PfCDPK1 kinase inhibitors, biochemical, TCAMS library (AID 1159585; cut-off not given, nearly all actives have IC50 up to about 0.98 µM;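 further: inhibitors leave more ATP so luminescence rises with inhibition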); details: recombinant PfCDPK1, Kinase-Glo ATP depletion luminescence
Sequence of Calcium-dependent protein kinase 1 (Plasmodium falciparum (isolate 3D7)) (P62344 whole entry, looked up): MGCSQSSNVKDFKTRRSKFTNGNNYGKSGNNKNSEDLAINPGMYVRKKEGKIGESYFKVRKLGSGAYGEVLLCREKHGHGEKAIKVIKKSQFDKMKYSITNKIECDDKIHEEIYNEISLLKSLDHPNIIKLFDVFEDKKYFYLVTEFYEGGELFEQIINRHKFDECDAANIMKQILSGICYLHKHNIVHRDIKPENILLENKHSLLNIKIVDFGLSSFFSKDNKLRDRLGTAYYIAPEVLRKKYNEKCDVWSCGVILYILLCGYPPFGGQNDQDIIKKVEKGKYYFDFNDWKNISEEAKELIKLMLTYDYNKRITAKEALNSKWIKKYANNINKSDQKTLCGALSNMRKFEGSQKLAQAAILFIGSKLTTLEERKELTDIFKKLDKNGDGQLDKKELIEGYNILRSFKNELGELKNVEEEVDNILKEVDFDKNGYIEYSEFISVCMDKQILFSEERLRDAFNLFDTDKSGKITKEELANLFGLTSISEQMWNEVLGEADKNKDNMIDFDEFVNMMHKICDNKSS

[6] = target: Plasmodium falciparum protein kinase 6 (PK6, PF3D7_1337100) (UniProt Q8IDW1); experiment: PfPK6 kinase inhibitors, biochemical, TCAMS library (AID 1159586); details: recombinant PfPK6, Kinase-Glo ATP depletion luminescence
Sequence of Plasmodium falciparum protein kinase 6 (PK6, PF3D7_1337100) (Q8IDW1 1-305): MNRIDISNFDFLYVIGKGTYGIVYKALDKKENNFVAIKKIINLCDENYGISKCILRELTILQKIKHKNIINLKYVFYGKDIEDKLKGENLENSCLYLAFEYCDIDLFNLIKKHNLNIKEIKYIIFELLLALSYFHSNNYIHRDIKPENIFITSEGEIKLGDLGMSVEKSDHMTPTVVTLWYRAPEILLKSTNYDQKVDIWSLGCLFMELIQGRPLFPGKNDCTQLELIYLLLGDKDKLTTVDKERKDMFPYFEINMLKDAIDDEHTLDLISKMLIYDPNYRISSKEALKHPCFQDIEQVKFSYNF

[7] = target: Protein kinase 7 (PK7), Plasmodium falciparum 3D7 (PF3D7_0213400) (UniProt Q7YTF7); experiment: inhibition of Plasmodium PK7 catalytic activity – biochemical, TCAMS antimalarial set, Kinase-Glo luminescence (AID 1159587); details: recombinant PfPK7, Kinase-Glo ATP depletion luminescence
Sequence of Protein kinase 7 (PK7), Plasmodium falciparum 3D7 (PF3D7_0213400) (Q7YTF7 1-343): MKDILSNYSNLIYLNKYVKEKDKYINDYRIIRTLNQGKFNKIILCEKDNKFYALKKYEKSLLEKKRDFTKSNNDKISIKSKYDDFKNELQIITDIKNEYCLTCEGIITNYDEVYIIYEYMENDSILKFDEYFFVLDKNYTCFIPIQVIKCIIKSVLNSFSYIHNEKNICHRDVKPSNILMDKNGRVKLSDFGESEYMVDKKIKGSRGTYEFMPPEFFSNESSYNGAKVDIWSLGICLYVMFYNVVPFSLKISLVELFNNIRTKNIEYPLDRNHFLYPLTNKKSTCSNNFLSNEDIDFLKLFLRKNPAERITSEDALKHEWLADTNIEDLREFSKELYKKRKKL

[8] = target: Calcium-dependent protein kinase 4 (Plasmodium falciparum (isolate 3D7)) (UniProt Q8IBS5); experiment: PfCDPK4 kinase inhibitors, biochemical, TCAMS library (AID 1159588; cut-off not given, nearly all actives have IC50 up to about 0.91 µM); details: recombinant PfCDPK4, Kinase-Glo ATP depletion luminescence
Sequence of Calcium-dependent protein kinase 4 (Plasmodium falciparum (isolate 3D7)) (Q8IBS5 whole entry, looked up): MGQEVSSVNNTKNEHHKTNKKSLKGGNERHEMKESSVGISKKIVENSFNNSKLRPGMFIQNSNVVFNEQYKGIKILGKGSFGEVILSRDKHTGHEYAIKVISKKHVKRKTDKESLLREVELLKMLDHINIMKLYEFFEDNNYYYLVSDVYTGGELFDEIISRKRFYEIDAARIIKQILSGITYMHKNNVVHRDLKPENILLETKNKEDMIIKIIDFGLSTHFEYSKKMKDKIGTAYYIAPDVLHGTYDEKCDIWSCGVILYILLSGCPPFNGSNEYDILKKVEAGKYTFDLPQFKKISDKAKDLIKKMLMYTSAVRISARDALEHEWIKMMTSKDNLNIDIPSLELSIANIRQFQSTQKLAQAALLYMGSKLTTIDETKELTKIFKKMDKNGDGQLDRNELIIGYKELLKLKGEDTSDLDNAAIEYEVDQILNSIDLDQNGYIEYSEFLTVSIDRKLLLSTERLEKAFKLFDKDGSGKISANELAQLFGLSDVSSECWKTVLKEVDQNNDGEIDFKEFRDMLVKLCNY

Row | SMILES | growth inhibition [1] | inhibition [2] | inhibition [3] [%] | growth inhibition [4] | outcome [5] | outcome [6] | outcome [7] | outcome [8]
1 | OCC1CCN(Cc2cccc(C#Cc3cc4ncnc(Nc5ccc(OCc6cccc(F)c6)c(Cl)c5)c4s3)n2)CC1 | 95% (active) | 41% | 1 | 99% (active) | inactive | inactive | inactive | inactive
2 | COc1cc(NC2=C(c3ccccc3)C(=O)c3ccccc32)ccn1 | 96% (active) | 7% | 4 | 96% (active) | inactive | inactive | inactive | inactive
3 | CN1C(=O)C(=O)N(CCCCCON=C(N)N)C1=S | 1% | 21% | -1 | 101% (active) | inactive | inactive | inactive | inactive
4 | O=C(NC(c1ccccc1)c1ccc2cccnc2c1O)c1ccccc1 (stereo not given) | 63% (active) | 53% (active) | -4 | 94% (active) | inactive | inactive | inactive | inactive
5 | O=C(NC1CC1)c1ccc(N2CCC(COc3cccc(F)c3)CC2)nc1 | 88% (active) | 0% | 4 | 89% (active) | inactive | inactive | inactive | inactive
6 | Cc1cc(N[C@@H](Cc2ccccc2)C(=O)NC2CCCC2)nc(NCC2CCCCC2)n1 | 96% (active) | 18% | 4 | 101% (active) | inactive | inactive | inactive | inactive
7 | CCOC(=O)c1cc(Cl)cc(Cl)c1OCCCON1C(N)=NC(N)=NC1(C)C | 97% (active) | 70% (active) | -6 | 93% (active) | inactive | inactive | inactive | inactive
8 | c1ccc(Oc2ccc(Nc3ccnc4cc(-c5ccc(CN6CCCCC6)o5)ccc34)cc2)nc1 | 100% (active) | 18% | -4 | 101% (active) | inactive | inactive | inactive | inactive
9 | C=CCN(c1nc(NC)nc(NCc2c(OC)cccc2OC)n1)C1CCCC1 | 70% (active) | 18% | -3 | 85% (active) | inactive | inactive | inactive | inactive
10 | CCc1sc(CN(CCCNc2cc(=O)c3ccccc3[nH]2)Cc2sc(CC)c(Br)c2-c2ccsc2)c(-c2ccsc2)c1Br | 98% (active) | 10% | 0 | 99% (active) | inactive | inactive | inactive | inactive
11 | Oc1ccc2[nH]c(-c3ccc(OC(F)(F)F)cc3)nc2c1CNC1CCCC1 | 97% (active) | 32% | 0 | 99% (active) | inactive | inactive | inactive | inactive
12 | Cc1cccc(S(=O)(=O)Nc2cccc(CCN3CCC(N4CCCCC4)CC3)c2)c1 | 13% | 15% | -2 | 87% (active) | inactive | inactive | inactive | inactive
13 | Cc1cccc2[nH]c(-c3ccc(-c4ccc(CN5CCN(C6CCN(C)CC6)CC5)cc4)s3)nc12 | 101% (active) | 97% (active) | -4 | 101% (active) | inactive | inactive | inactive | inactive
14 | COc1cc2ncnc(Nc3ccc(OCc4ccccc4)c(OCc4ccccc4)c3)c2cc1OC | 57% (active) | 4% | -1 | 100% (active) | inactive | inactive | inactive | inactive
15 | CCOc1cc(Cl)c(C(C)NC(=O)c2ccccc2)cc1OCC (stereo not given) | 49% | -3% | -1 | 91% (active) | inactive | inactive | inactive | inactive
16 | CC(CN(C)C)C(=O)Nc1cccc(-c2ccc(-c3nc4ccccc4[nH]3)cc2)c1 (stereo not given) | 25% | 1% | -8 | 98% (active) | inactive | inactive | inactive | inactive
17 | O=C(C=Cc1cccs1)N(CCCn1ccnc1)c1nc2ccc(F)cc2s1 | 28% | -1% | -1 | 98% (active) | inactive | inactive | inactive | inactive
18 | Cc1ccc(C2(C)CN(CCCOc3cccc(-c4ccc(C(=O)NC(C)C)cc4)c3)CCO2)cc1 (stereo not given) | 89% (active) | 15% | 0 | 93% (active) | inactive | inactive | inactive | inactive
19 | CC(C)[C@H](NC(=O)c1ccc(O)c(-c2ccc(Cl)c(Cl)c2)c1)C(=O)NC1CCCCCC1 | 99% (active) | -4% | -2 | 99% (active) | inactive | inactive | inactive | inactive
20 | O=C(Nc1cccc(-c2cccc(-c3nc4ccccc4[nH]3)c2)c1)c1cccnc1 | 14% | 12% | -3 | 95% (active) | inactive | inactive | inactive | inactive

Row | SMILES | growth inhibition [1] | inhibition [2] | inhibition [3] [%] | growth inhibition [4] | outcome [5] | outcome [6] | outcome [7] | outcome [8]
21 | CN(C(=O)Cc1ccc(Cl)c(Cl)c1)C1CCN(CCCCCNC(=O)/C=C/c2ccc(Cl)c(Cl)c2)CC1 | 13% | 87% (active) | -4 | 84% (active) | inactive | inactive | inactive | inactive
22 | Cc1cc(O)c(CN(C)Cc2ccc3c(c2)OCO3)cc1C(C)C | 74% (active) | 9% | 0 | 98% (active) | inactive | inactive | inactive | inactive
23 | CCOC(=O)c1[nH]c(-c2ccccc2)nc1NC(=S)NC1CCCCC1 | 1% | 6% | 1 | 96% (active) | inactive | inactive | inactive | inactive
24 | CCCNC(=O)c1cncc(-c2cccc(CNC3Cc4ccccc4C3)c2)c1 | 2% | -2% | -3 | 100% (active) | inactive | inactive | inactive | inactive
25 | N#Cc1ccc(-c2ccc(C(=O)NC3CCN(CCN4CCC(c5cn(CCOC6CCCCO6)c6ccccc56)CC4)CC3)cc2)cc1 (stereo not given) | 86% (active) | 48% | 2 | 99% (active) | inactive | inactive | inactive | inactive
26 | Cc1cc([N+](=O)[O-])ccc1NC(=O)Nc1cccc(C(F)(F)F)c1 | 100% (active) | 15% | -1 | 102% (active) | inactive | inactive | inactive | inactive
27 | COc1ccc2ncc(F)c(CCN3CC[C@@H](CNCc4cc(C)c5c(c4)OCCO5)C3)c2n1 | 44% | 22% | 0 | 98% (active) | inactive | inactive | inactive | inactive
28 | CCC(C)Oc1ccc2nc(N)nc(N)c2c1Cl (stereo not given) | -1% | 57% (active) | -2 | 96% (active) | inactive | inactive | inactive | inactive
29 | Cc1cccc(N2C(N)=NC(N)=NC2(C)C)c1C | -2% | -2% | -6 | 90% (active) | inactive | inactive | inactive | inactive
30 | O=C(NCCCCCN1CCC(c2ccc(O)cc2)CC1)c1ccc(-c2ccccc2)cc1 | -7% | 28% | -1 | 92% (active) | inactive | inactive | inactive | inactive
31 | CCCC(C)N(Cc1ccc(C(C)(C)C)cc1)C(=O)c1ccc(OC)cc1 (stereo not given) | 98% (active) | 7% | -2 | 100% (active) | inactive | inactive | inactive | inactive
32 | COc1ccc(CN2CCC(NCc3cccc(-n4ccnc4)c3)CC2)cc1 | 93% (active) | 10% | -5 | 100% (active) | inactive | inactive | inactive | inactive
33 | Cc1cccc2[nH]c(-c3ccc(-c4cccc(CNCCc5ccncc5)c4)s3)nc12 | 89% (active) | 11% | 2 | 100% (active) | inactive | inactive | inactive | inactive
34 | CCOC(=O)c1c(C)noc1Nc1ccc(OC)cc1 | -6% | -1% | -6 | 99% (active) | inactive | inactive | inactive | inactive
35 | COc1ccc(NC(=O)c2ccc(NC(=O)c3ccc(Cl)cc3)cc2)cc1N1CCN(C)CC1 | 40% | 23% | -8 | 98% (active) | inactive | inactive | inactive | inactive
36 | CN(Cc1ccc(C#N)cc1)C1CCN(c2cc(NC(=O)c3ccc(F)cc3)ccn2)CC1 | 10% | 24% | -5 | 86% (active) | inactive | inactive | inactive | inactive
37 | Cc1cnc(Nc2cccc(CCN3CCOCC3)c2)nc1NC(C)C | 76% (active) | 53% (active) | 1 | 97% (active) | inactive | inactive | inactive | inactive
38 | Cc1cc(F)ccc1[C@H]1CNCCN1C(=O)N(C)[C@@H](C)c1cc(C(F)(F)F)cc(C(F)(F)F)c1 | 99% (active) | 20% | 1 | 100% (active) | inactive | inactive | inactive | inactive
39 | COCCN1CCC(N(Cc2ccc(-c3ccc(OC(F)(F)F)cc3)cc2)C(=O)Cn2c(CCc3cccc(F)c3F)cc(=O)c3ccccc32)CC1 | 92% (active) | 100% (active) | -10 | 96% (active) | inactive | inactive | inactive | inactive
40 | NC(=NC1CC1)c1ccc2nc(CCCCCc3nc4ccc(C(N)=NC5CC5)cc4[nH]3)[nH]c2c1 | 72% (active) | -3% | 2 | 89% (active) | inactive | inactive | inactive | inactive
